# Test results from PubChem BioAssay AID1626 (SRMLSC, 2009).
# Several values for one entry are separate records, joined by “and”; a condition that tells them apart may be missing. Identical values can stand only once. Screen size: about 220,000 compounds; about 2,000 (0.91%) were called active. Not shown: some 2% with an inconclusive outcome. Rule as the data show it: inconclusive = inhibition above about 80% without an active follow-up result; inactive = below that; test concentration not stated here. These entries were drawn from the full list. Measured potencies and affinities stand elsewhere.
# Experiment: M. tuberculosis H37Rv growth inhibitors, H37Rv strain (AID 1626);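 also: bacteria incubated seven days before Alamar blue readout; 0% = bacteria only wells and 100% = bacteria with antibiotic wells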
# Conditions: stronger effect = higher value, concentration not given here
row,SMILES,inhibition
1,O=C(CCc1ccccc1)NC1CCSC1=O (stereo not given),-9.93% (inactive)
2,NC1=NC[C@@H](Cc2ccc(O)cc2)N1CC1CCCCC1,-0.61% (inactive)
3,NC1=NC[C@@H](Cc2ccc(O)cc2)N1CCc1cc(C(F)(F)F)cc(C(F)(F)F)c1,11.5% (inactive)
4,FC(F)(F)c1cc(CCN2C(=S)NC[C@@H]2CC2CCCCC2)cc(C(F)(F)F)c1,-1.6% (inactive)
5,CCCCN1C(N)=NC[C@@H]1Cc1ccc(O)cc1,-2.68% (inactive)
6,NC1=NC[C@@H](Cc2ccc(O)cc2)N1CCC12CC3CC(CC(C3)C1)C2,20.2% (inactive)
7,NC1=NC[C@H](Cc2ccccc2)N1CC1CCCCC1,-8.5% (inactive)
8,NC1=NC[C@H](Cc2ccc(O)cc2)N1CC1CCCCC1,-3.49% (inactive)
9,NC1=NC[C@H](c2ccccc2)N1CCCCC1CCCCC1,52.1% (inactive)
10,COC(=O)c1ccc(COc2ccccc2/C=C(\C#N)C(=O)NC(C)C)cc1,4.92% (inactive)
11,COc1ccc(-n2c(O)c(C(C)=NCc3ccco3)c(=O)[nH]c2=O)cc1,2.3% (inactive)
12,CCOC(=O)C1=C(CSc2nc(-c3ccccc3)ccc2C#N)OC(N)=C(C#N)C1c1ccccc1 (stereo not given),-11.5% (inactive)
13,CCn1c(CCc2nc3ccccc3[nH]2)n[nH]c1=S,-3.65% (inactive)
14,COc1ccccc1NC(=O)N1CCN(c2ccnc3cc(Cl)ccc23)CC1,9.81% (inactive)
15,CC(=O)N1CCN(c2ccnc3cc(Cl)ccc23)CC1,-0.19% (inactive)
16,Cc1ccc(F)cc1NC(=O)N1CCN(c2ccnc3cc(Cl)ccc23)CC1,25.6% (inactive)
17,Cc1cccc(Cl)c1NC(=O)N1CCN(c2ccnc3cc(Cl)ccc23)CC1,0.44% (inactive)
18,O=C(N/N=C/c1ccc2c(c1)OCO2)c1cc(-c2ccccc2)nc2ccccc12,9.28% (inactive)
19,CC1CCCCC1NC(=O)COc1ccc(-n2cnnn2)cc1 (stereo not given),3.54% (inactive)
20,COc1ccc(/C=N/NC(=O)Cn2cnc3c2c(=O)n(C)c(=O)n3C)cc1,0.48% (inactive)
21,CCc1ccc(C(C(=O)NC(C)(C)CC)N(Cc2ccco2)C(=O)Cn2nnc3ccccc32)cc1 (stereo not given),2.42% (inactive)
22,COc1ccc(NS(=O)(=O)c2ccc(Cl)c(NC(=O)c3cccnc3Cl)c2)cc1,9.9% (inactive)
23,O=[N+]([O-])c1cccc2c(Cl)ccnc12,-5.33% (inactive)
24,Cc1ccc(C(=O)CNc2cccc(Cl)c2)cc1,-5.8% (inactive)

row,SMILES,inhibition
1,Cc1ccc(C(=O)CC(=O)c2ccc(C(C)(C)C)cc2)cc1,3.46% (inactive)
2,CC(C)(C)c1ccc(C(=O)NNC(=O)c2ccc(Cl)cc2)cc1,1.17% (inactive)
3,Cc1ccc(NCCC(=O)c2ccc(Cl)cc2)cc1,51.3% (inactive)
4,Cc1ccc(C(=O)CNc2ccc(Cl)cc2)cc1,-1.34% (inactive)
5,Cc1ccc(O)c(C(=O)CC(=O)c2cccc(F)c2)c1,62.1% (inactive)
6,CCOC(=O)c1c(CS(=O)(=O)c2ccccc2)n(C)c2cc(Br)c(O)c(CN(C)C)c12,-0.08% (inactive)
7,COc1cccc(N=Nc2c(N)[nH]n3c(=O)cc(-c4ccccc4)nc23)c1,70.2% (inactive)
8,CCC(Oc1ccccc1)C(=O)N1CCN(c2ccccn2)CC1 (stereo not given),0.51% (inactive)
9,O=C(Nc1ccc(-c2nnn(CC(=O)N3CCN(C(=O)c4ccco4)CC3)n2)cc1)c1ccccc1F,-1.57% (inactive)
10,O=C(O)/C=C/C(=O)NC1CC1,-1.35% (inactive)
11,O=C1OC(/C(=C\Nc2ccc(F)cc2F)[N+](=O)[O-])c2ccccc21 (stereo not given),6.38% (inactive)
12,Cc1ccc(N/C=C(\C2OC(=O)c3ccccc32)[N+](=O)[O-])c(C)c1 (stereo not given),0.81% (inactive)
13,O=C(c1cccc([N+](=O)[O-])c1)N1CCN(c2cccc(Cl)c2)CC1,2.48% (inactive)
14,O=C(c1ccc([N+](=O)[O-])s1)N1CCN(c2ccccc2)CC1,2.71% (inactive)
15,COc1ccc(C2Nc3ccccc3C(=O)N2c2ccccc2)cc1COc1ccccn1 (stereo not given),6.87% (inactive)
16,CCN(CC)CCNS(=O)(=O)c1ccc(C(=O)NN)cc1,2.36% (inactive)
17,Cc1cccc(C)c1OCc1nnc2c3cnn(C)c3ncn12,-9.69% (inactive)
18,COC(=O)c1c(C)oc(C)c1S(=O)(=O)N(C)C1CCCCC1,-4.71% (inactive)
19,O=[N+]([O-])c1ccc(N=Cc2ccc(Br)c([N+](=O)[O-])c2)cc1,8.65% (inactive)
20,C(=Nc1ccc(Nc2ccccc2)cc1)c1ccc2ccccc2c1,51.2% (inactive)
21,COc1ccc(C(=O)CN2C3=NCCCN3c3ccccc32)cc1OC,-2.22% (inactive)
22,CCc1c(C(=O)N/N=C/c2ccsc2)csc1C,-6.79% (inactive)
23,CCc1ccc(C(=O)NC(C(=O)O)C(C)C)cc1 (stereo not given),-19.3% (inactive)
24,COc1ccc(NC(=O)CCSc2ccc3ccccc3n2)cc1,70.9% (inactive)

row,SMILES,inhibition
1,COc1cccc(NC(=O)CCSc2ccc3ccccc3n2)c1,28.7% (inactive)
2,Cc1cc(C)n2nc(N)c(N=Nc3cccc(Cl)c3)c2n1,79.8% (inactive)
3,Cc1nc(S/C(=C/c2ccc(-c3ccc(C(=O)O)cc3)o2)C(=O)O)n[nH]1,-17.2% (inactive)
4,CC(=O)c1ccc(-c2ccc(/C=C(/Sc3n[nH]c(C)n3)C(=O)O)o2)cc1,6.55% (inactive)
5,O=c1oc2ccccc2c(N2CCCCC2)c1CN1CCCCC1,1.71% (inactive)
6,COc1ccc(OC(=O)c2cc3ccccc3o2)cc1,0.38% (inactive)
7,COc1ccc(OC)c(NC(=O)c2cc3ccccc3o2)c1,7.13% (inactive)
8,O=C1CCCC2=C1C(c1ccncc1)c1c(nc(SCc3ccccc3Cl)[nH]c1=O)N2 (stereo not given),11.3% (inactive)
9,CC[C@@H](C)C(NC(=O)OC(C)(C)C)c1cn([C@@H](CCC(=O)OC(C)(C)C)C(=O)N2CCN(C(=O)OC(C)(C)C)CC2)nn1 (stereo not given in full),-1.45% (inactive)
10,O=C(c1ccc(COc2c(F)c(F)c(F)c(F)c2F)o1)N1CCN(Cc2ccc3c(c2)OCO3)CC1,-9.41% (inactive)
11,O=C(c1ccc(COc2ccccc2Cl)o1)N1CCN(Cc2ccc3c(c2)OCO3)CC1,-0.88% (inactive) and 13.3% (inactive)
12,OCCC1CN(Cc2cccc(-n3cccn3)c2)CCN1Cc1ccccc1 (stereo not given),-1.74% (inactive)
13,CC(CCc1ccccc1)NC(=O)CSc1nc(N)cc(N)n1 (stereo not given),-5.33% (inactive)
14,COc1cccc(C2(O)CCN(Cc3ccncc3)CC2)c1,-10.2% (inactive)
15,COc1cc2c(C(=O)O)c(C)n(C)c2cc1Br,-0.16% (inactive)
16,Cc1cnc(C(=O)NCc2ccc(Cl)cc2Cl)cn1,-2.88% (inactive)
17,CCOC(=O)c1cc(C)nc(SC)c1C#N,2.58% (inactive)
18,C#CCSc1nc(C)cc(C(=O)OCC)c1C#N,-3.19% (inactive)
19,NC1=NC(c2ccccc2)=NC1(NC(=O)c1ccccc1)C(Cl)Cl (stereo not given),-0.7% (inactive)
20,COC(=O)c1ccc(OCC(O)CN(CCO)CC(O)Cn2ccc3ccccc32)cc1 (stereo not given),4.35% (inactive)
21,COc1ccc(OCC(O)CN(CCO)CC(O)Cn2ccc3ccccc32)cc1 (stereo not given),3.01% (inactive)
22,Cc1ccsc1C(=O)C1CCCN(Cc2cc(F)ccc2-n2cccn2)C1 (stereo not given),10.8% (inactive)
23,Cc1noc(C)c1COC(=O)c1ccc(-c2nc3ccccc3s2)s1,-10.8% (inactive)
24,CCN1CCN(C(=O)c2ccc(-c3nc4ccccc4s3)s2)CC1,0.41% (inactive)

row,SMILES,inhibition
1,COCCNC(=O)COC(=O)CSCc1nc2ccccc2s1,-1.53% (inactive)
2,O=C(NC1CC1)c1ccc(-c2nc3ccccc3s2)s1,46.3% (inactive)
3,O=S(=O)(NC1CCCCC1)c1ccc(Br)cc1,3.07% (inactive)
4,Cc1occc(=O)c1OCc1c(F)cccc1Cl,1.78% (inactive)
5,CC(C)CNC(=O)COc1ccc(Sc2ccc(OCC(=O)NCC(C)C)cc2)cc1,4.46% (inactive)
6,CCc1nnc(NC(=O)CCC(=O)NCc2ccc(OC)cc2)s1,-3.41% (inactive)
7,O=C(O)c1cccc(Cn2c(Cl)c(/C=N/NC(=O)c3cccc(O)c3)sc2=O)c1,-13.5% (inactive)
8,Cc1ccc(NC(=O)CCC(=O)c2cccs2)c(O)c1,-1.47% (inactive)
9,Cc1ccc2nc(-c3ccncc3)cc(-c3ccccc3)c2c1,9.15% (inactive)
10,CCS(=O)(=O)Nc1cccc(-c2ccc3nnc(C)n3n2)c1,-7.2% (inactive)
11,CCOC(=O)c1cc(-c2ccccc2)nc2ccc(C)cc12,29.4% (inactive)
12,Cc1ccc2nc(-c3ccc(NS(C)(=O)=O)cc3)cc(-c3ccccc3)c2c1,64.5% (inactive)
13,COC(=O)[C@@H]1CCCN1C(=O)CCc1nnc(C2CCCCC2)o1,3.78% (inactive)
14,COc1ccc(NC(=O)O/N=C2/CCCc3ccc(OC)cc32)cc1,-0.42% (inactive)
15,O=S(=O)(Cc1cc(N2CCOCC2)nc(-c2ccccn2)n1)c1ccccc1,2.59% (inactive)
16,Cc1nc(CSc2ccc(Cl)cc2)cc(N2CCOCC2)n1,-2.98% (inactive)
17,O=C(Nc1ccc2c(c1)OCO2)c1ccc(S(=O)(=O)N2CCCC2)cc1,-0.32% (inactive)
18,CCOc1ccc(NC(=O)c2ccc(CNc3c(N4CCCC4)c(=O)c3=O)cc2)cc1,67.9% (inactive)
19,CCOc1cc(/C=C/c2ccc3cccc([N+](=O)[O-])c3n2)cc(Cl)c1O,0.72% (inactive)
20,Nc1nccc(/C=C/c2c(F)cccc2Cl)n1,0.04% (inactive)
21,CC(=O)Oc1c(Cl)cc(Cl)cc1/C=C/c1ccc2ccccc2n1,21.1% (inactive)
22,Fc1cccc(F)c1/C=C/c1ccc2ccccc2n1,7.53% (inactive)
23,Clc1ccccc1OCc1nn[nH]n1,-3.82% (inactive)
